From PubChem BioAssay AID602143 (Vanderbilt Specialized Chemistry Center, 2011) come the findings set out here.

Molecules are shown by their SMILES. Activity calls are given as the source filed them. Rule as the data show it: active = remaining activity below about 50%; inactive = the rest.

Phospholipase D2 (Homo sapiens), sequence (O14939 whole entry, looked up): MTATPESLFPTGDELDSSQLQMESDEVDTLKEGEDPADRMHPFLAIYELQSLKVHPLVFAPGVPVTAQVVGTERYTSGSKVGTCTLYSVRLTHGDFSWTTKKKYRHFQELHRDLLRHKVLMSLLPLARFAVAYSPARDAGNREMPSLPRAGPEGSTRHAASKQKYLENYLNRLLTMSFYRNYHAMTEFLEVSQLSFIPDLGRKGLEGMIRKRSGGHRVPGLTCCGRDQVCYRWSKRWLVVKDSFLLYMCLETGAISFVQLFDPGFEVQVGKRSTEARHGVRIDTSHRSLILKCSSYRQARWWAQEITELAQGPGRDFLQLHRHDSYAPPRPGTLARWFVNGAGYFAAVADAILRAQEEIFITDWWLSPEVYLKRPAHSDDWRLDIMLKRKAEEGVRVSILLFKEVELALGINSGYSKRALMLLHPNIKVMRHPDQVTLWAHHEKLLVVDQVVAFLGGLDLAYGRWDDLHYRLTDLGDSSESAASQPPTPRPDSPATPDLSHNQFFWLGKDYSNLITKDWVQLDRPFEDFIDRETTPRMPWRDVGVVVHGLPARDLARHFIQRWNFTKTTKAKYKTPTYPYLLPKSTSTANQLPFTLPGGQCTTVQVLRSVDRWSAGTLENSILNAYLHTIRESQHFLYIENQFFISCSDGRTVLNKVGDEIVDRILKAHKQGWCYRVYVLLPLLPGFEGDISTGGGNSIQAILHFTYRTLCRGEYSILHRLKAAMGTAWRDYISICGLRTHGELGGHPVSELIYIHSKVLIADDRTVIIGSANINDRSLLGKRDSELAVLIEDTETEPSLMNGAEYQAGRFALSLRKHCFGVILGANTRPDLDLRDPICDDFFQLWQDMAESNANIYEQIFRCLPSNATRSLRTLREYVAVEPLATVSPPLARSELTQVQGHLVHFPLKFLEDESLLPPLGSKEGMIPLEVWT
Phospholipase D2 (Homo sapiens), sequence (O14939 whole entry, looked up): as above

This assay addresses Phospholipase D2 (Homo sapiens) (UniProt O14939). The assay can be described thus: PLD2 inhibitors in cells, cell-based, HEK293, single concentration (AID 602143).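 Also: tested at 200 nM.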 The following applies: HEK293 cellular PLD2 activity, percent of control; active compounds read low.
As to `O=C(c1cnc2ccccc2c1)N1CC(N2CCC(n3c(=O)[nH]c4ccccc43)CC2)C1`, the remaining activity is 77.3% (inactive). Regarding `CCCCOc1ccc(C(=O)NCCN2CCC3(CC2)C(=O)NCN3c2cccc(F)c2)cc1`, the remaining activity is 95.2% (inactive). In the case of `O=C(NCCN1CCC2(CC1)C(=O)NCN2c1cccc(F)c1)c1ccc2c(c1)C(=O)OC2=O`, the remaining activity was 66.5% (inactive). For the molecule `O=C(C1C[C@H]1c1ccccc1)N1CC(N2CCC(n3c(=O)[nH]c4ccccc43)CC2)C1` (stereo partly specified), the remaining activity was 87.7% (inactive). As for `C[C@@H](CN1CCC2(CC1)C(=O)NCN2c1ccc(F)c(F)c1)NC(=O)c1ccc2ccccc2c1`, the remaining activity is 51.2% (inactive). For `C[C@@H](CN1CCC2(CC1)C(=O)NCN2c1ccc(F)c(F)c1)NC(=O)c1ccc(Cl)cc1`, the remaining activity is 14.9% (active). With `O=C(NCCN1CCC2(CC1)C(=O)NCN2c1ccccc1)c1ccc2cc(F)ccc2c1`, the remaining activity was 68.8% (inactive).

Regarding `O=C(NCCN1CCC2(CC1)C(=O)NCN2c1ccccc1)c1ncccc1F`, the remaining activity was 82.2% (inactive).

For the molecule `C[C@@H](CN1CCC2(CC1)C(=O)NCN2c1ccc(F)c(F)c1)NC(=O)c1cnc2ccccc2c1`, the remaining activity is 7.28% (active). Next, `O=C(CCN1CCC2(CC1)C(=O)NCN2c1ccccc1)Nc1ccc(F)c(F)c1`: 147% (inactive); `Cc1cccc(C(=O)N[C@@H](C)CN2CCC3(CC2)C(=O)NCN3c2ccccc2)c1`: 83.2% (inactive); `C[C@H](CN1CCC2(CC1)C(=O)NCN2c1ccccc1)NC(=O)c1cc2cc(F)ccc2[nH]1`: 0% (active). Next, `CC(C)[C@@H](CN1CCC2(CC1)C(=O)NCN2c1ccccc1)NC(=O)c1ccc2ccccc2c1`: 80.9% (inactive).

On to `O=C(NCCN1CCC2(CC1)C(=O)NCN2c1cccc(Cl)c1)c1ccc2ccccc2c1`, for which the remaining activity was 72% (inactive). As to `CN1CN(c2ccccc2)C2(CCN(CCNC(=O)c3ccc4ccccc4c3)CC2)C1=O`, the remaining activity was 57.9% (inactive). For the molecule `CCOC(=O)CCN1CCC2(CC1)C(=O)NCN2c1ccccc1`, the remaining activity is 91.6% (inactive). As for `O=C(NCCN1CCC2(CC1)C(=O)N(Cc1ccccc1)c1ccccc12)c1ccc2ccccc2c1`, the remaining activity is 70.6% (inactive). For `Nc1cccc(Cl)c1C(=O)NCCN1CCC2(CC1)C(=O)NCN2c1ccccc1` the value was 100% (inactive). Consider `C[C@@H](CN1CCC2(CC1)C(=O)NCN2c1ccc(F)c(F)c1)NC(=O)c1cc2ccccc2[nH]1`, for which the remaining activity is 0% (active).

For `O=C(NCCN1CCC2(CC1)C(=O)NCN2c1ccc(Br)cc1)c1cnc2ccccc2c1`, the remaining activity is 48.6% (active).

Turning to `O=C(NCCN1CCC2(CC1)C(=O)NCN2c1ccccc1)c1ncc(F)cc1F`, the remaining activity was 52.8% (inactive).
